# Data as given in paper PMC5540273 (PLoS ONE, 2017).
# Legend:
# Settings in all cases: concentration: 1 μM,replicates: in singlicate; n = 1
# FGFR1 = tested on: FGFR1
# FGFR2 = tested on: FGFR2
# FGFR3 = tested on: FGFR3
# FGFR4 = tested on: FGFR4
# FGR = tested on: FGR
# FLT1 = tested on: FLT1
# FLT3-autoinhibited = tested on: FLT3-autoinhibited
# FLT3 = tested on: FLT3
# FLT4 = tested on: FLT4
# FRK = tested on: FRK
# FYN = tested on: FYN
# GAK = tested on: GAK
# GCN2(Kin.Dom.2,S808G) = tested on: T1, GCN2(Kin.Dom.2,S808G)
# T1 construct: gene EIF2AK4
# GRK1 = tested on: GRK1
# GRK2 = tested on: T2, GRK2
# T2 construct: gene ADRBK1
# GRK3 = tested on: T3, GRK3
# T3 construct: gene ADRBK2
# GRK4 = tested on: GRK4
# GRK7 = tested on: GRK7
# GSK3A = tested on: GSK3A
# GSK3B = tested on: GSK3B
# 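Further: KINOMEscan kinase panel screen.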
Compound,%Inh (FGFR1) [%],%Inh (FGFR2) [%],%Inh (FGFR3) [%],%Inh (FGFR4) [%],%Inh (FGR) [%],%Inh (FLT1) [%],%Inh (FLT3-autoinhibited) [%],%Inh (FLT3) [%],%Inh (FLT4) [%],%Inh (FRK) [%],%Inh (FYN) [%],%Inh (GAK) [%],"%Inh (GCN2(Kin.Dom.2,S808G)) [%]",%Inh (GRK1) [%],%Inh (GRK2) [%],%Inh (GRK3) [%],%Inh (GRK4) [%],%Inh (GRK7) [%],%Inh (GSK3A) [%],%Inh (GSK3B) [%]
CN(C)CCOc1ccc(-c2cc(-c3c[nH]nc3-c3ccccn3)ccn2)cc1 [GW835314],47,17,31,8,7,0,35,59,11,10,15,75,0,17,0,12,3,0,0,7
CNC(=O)c1ccccc1Sc1ccc2c(/C=C/c3ccccn3)n[nH]c2c1,–,86,81,12,85,99.6,15,0,100,0,14,10,0,25,22,44,11,0,0,9
Cc1occc1-c1nc(N)c(OC[C@@H](N)Cc2c[nH]c3ccccc23)cc1-c1cc2c(C)n[nH]c2cn1 [GSK1660450],49,4,0,0,91.6,31,0,0,25,75,87,87,0,74,0,0,49,87,95.7,97.9
CN(C)CC(O)COc1ccc(Nc2nccc(-c3cnn4nc(N5CCOCC5)ccc34)n2)cc1 (stereo not shown) [GW767488],2,6,3,1,93.5,11,40,58,24,0,15,75,56,23,0,0,81,37,4,61
C=CC(=O)Nc1cc2c(Nc3ccc(F)c(Cl)c3)ncnc2cc1OCCCN1CCOCC1 [GW781483],0,0,0,0,14,15,2,27,0,30,0,66,–,0,19,3,39,0,0,0
COc1ccc(C[C@@H](CN)NC(=O)c2cc(Br)c(-c3ccnc4[nH]ccc34)s2)cc1.Cl.Cl [GSK1389063],95.8,83,69,93.2,53,82,42,98,73,29,0,56,40,99.8,67,96,39,98.8,0,8
Cl.Oc1cc(-c2nc(-c3ccccc3)[nH]c2-c2ccncc2)ccc1Cl [SB-386023],6,2,0,0,56,2,0,12,8,73,40,43,20,2,0,0,20,7,17,40
CCN(CC)CCOc1ccc(Nc2ncc3cc(-c4c(Cl)cccc4Cl)c(=O)n(C)c3n2)cc1 [SB-601273],99.9,100,100,97.9,100,99,65,98.7,95.8,100,100,97,100,6,29,57,0,0,17,0
C[C@H]1Oc2cc(cnc2N)-c2c(nn(C)c2C#N)CN(C)C(=O)c2ccc(F)cc21,12,26,0,0,33,0,0,26,0,92,19,25,0,95.8,2,0,0,94.3,21,0
Nc1nc(Nc2ccccc2)cc(-c2ccc3c(N)n[nH]c3c2)n1 [GSK2225749],17,10,18,0,0,10,19,2,9,0,12,63,0,0,74,0,73,0,0,0
CCn1c(-c2nonc2N)nc2c(C#CC(C)(C)O)nc(OCCN)cc21.Cl.Cl [GSK902056],0,100,7,0,30,16,0,0,0,6,0,9,9,19,0,39,14,0,63,36
NC(=O)c1cc(-c2ccccc2)cc2c(C3CCNCC3)c[nH]c12 [GSK301362],32,19,3,9,14,37,25,47,12,2,21,15,38,0,0,0,2,0,0,14
Cc1n[nH]c2ccc(-c3cc(OC[C@@H](N)Cc4ccccc4)cnc3-c3ccoc3)cc12.O=C(O)C(F)(F)F.O=C(O)C(F)(F)F [GSK507358],0,0,0,0,45,2,0,0,5,0,12,82,0,0,0,21,34,0,80,49
CC(C)N1C(=O)Cc2cc(Nc3ncc(C(F)(F)F)c(NCc4cccc(S(C)(=O)=O)c4)n3)ccc21,38,52,43,16,5,62,57,97.6,89,0,4,14,17,25,0,4,28,10,47,0
CC(C)Nc1cc(-c2ccc3c(N)n[nH]c3c2)nc(N)n1 [GSK2221681],20,0,5,5,3,18,0,0,14,3,33,0,0,0,0,0,34,0,0,4
Cc1cc2cn[nH]c2cc1-c1cccc2c(N)c(C(N)=O)nnc12,35,0,0,0,50,0,19,10,2,31,20,34,0,23,1,27,28,0,0,23
C[C@@H]1CCN(C(=O)CC#N)C[C@@H]1N(C)c1ncnc2[nH]ccc12,0,0,0,0,1,0,0,0,0,0,8,19,0,15,0,0,0,25,0,0
O=C(NCCCN1CCOC1=O)c1cnc(NCc2cc(Cl)ccc2Cl)nc1NC1CCCC1,10,24,19,13,29,6,0,21,5,18,12,4,29,22,0,0,2,0,10,0
Cc1ccc(-n2nc(C(C)(C)C)cc2NC(=O)Nc2ccc(OCCN3CCOCC3)c3ccccc23)cc1 [GW839464],–,2,0,0,–,67,0,29,58,48,0,0,0,0,5,0,16,0,29,0
